Screens from PubChem.
LT uptake inh – anthrax lethal toxin internalization inhibition; Cells, anthrax lethal toxin internalization, FRET ratio (460/530); Potency, µM (series often up to 40 µM), for inactives: at the top dose activity change, negative = inhibition, hits mostly inhibitors; actives 0.67% (n = 70,000); AID 912; note: % is set by controls: 0 for no effect and ±100 for the full control effect; nearly all actives have a fitted effect of over 50% in size
AmpC nodet inh – AmpC beta-lactamase inhibition, detergent-free assay; P00811; AmpC nitrocefin hydrolysis, absorbance 480 nm, no detergent; Potency, µM (series often up to 28.7 µM), for inactives: at the highest dose activity change, negative = inhibition; actives 1.8% (n = 71,000); AID 585; note: % of control where 0% means no effect
Target sequence (P00811 whole entry, looked up): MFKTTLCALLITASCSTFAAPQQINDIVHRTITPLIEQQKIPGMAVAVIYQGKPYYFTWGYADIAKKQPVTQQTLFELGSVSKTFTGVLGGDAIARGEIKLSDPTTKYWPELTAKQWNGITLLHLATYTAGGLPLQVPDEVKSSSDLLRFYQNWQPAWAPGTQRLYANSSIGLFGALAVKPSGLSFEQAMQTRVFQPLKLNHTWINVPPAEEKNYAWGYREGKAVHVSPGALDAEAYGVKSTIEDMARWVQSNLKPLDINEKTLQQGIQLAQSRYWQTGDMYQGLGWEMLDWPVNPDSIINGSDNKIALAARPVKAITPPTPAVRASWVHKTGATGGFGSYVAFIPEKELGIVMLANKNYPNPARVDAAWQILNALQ
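AmpC in 20 mM phosphate buffer pH 7.0 was preincubated 15 min at room temperature with compounds. Nitrocefin (800 uM stock) was then added and hydrolysis followed at 480 nm every 20 s for 4 min.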
SmPrx2 inh – blocks S. mansoni peroxiredoxin 2 enzymatic activity; S. mansoni Prx2 activity coupled to TGR/GSH (TGR is thioredoxin glutathione reductase), NADPH fluorescence loss, qHTS; actives 0.07% (n = 65,000); AID 448; Potency, µM
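Activity is read as the drop in NADPH fluorescence (365/450 nm), recorded every 30 sec for 8 min after H2O2 addition. Prx2 is coupled to TGR-driven NADPH oxidation through glutathione, in phosphate buffer pH 7.4.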
AmpC det inh – blocks E. coli AmpC beta-lactamase in presence of detergent; P00811; purified AmpC, nitrocefin hydrolysis with detergent; Potency, µM (top dose mostly 28.7 µM), for inactives: top-dose activity change, negative = inhibition; actives 0.09% (n = 71,000); AID 584; active = well fitted curve in the direction sought with a large enough effect; inconclusive = small, poorly fitted or top-dose-only effect; note: % is set by controls: 0 for no effect and ±100 for the full control effect
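E. coli AmpC (5.3 nM) in 20 mM phosphate pH 7.0 with 0.01% Triton X-100, preincubated 15 min RT with compound; nitrocefin (2 uL of 800 uM stock) hydrolysis followed by 480 nm absorbance every 20 s over 4 min.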
Active calls of the source: *; ? = inconclusive; nt = no result shown; [ ] = another dose, or the depositor's remark. Most compounds without a hit are left out; they make up all but 2.6% or so of the library. Unless noted, calls come from the whole dose curve. Potency is the fitted concentration of half-maximal effect.

SMILES	LT uptake inh	AmpC nodet inh	SmPrx2 inh	AmpC det inh
COc1ccc(NC(=O)Cn2nc(C(F)(F)F)c3c2CCCC3)c(OC)c1	12.6µM*	52.3%	>57	-6.9%
COc1ccc(-c2cc(-c3ccccc3O)[nH]n2)cc1OC	12.6µM*	45.7%	nt	8.1%
O=C(c1ccc(CS(=O)(=O)c2ccc(Br)cc2)o1)N1CCN(C2CCCCC2)CC1	-2.6%	-2.1%	>57	6.3%
Cc1cc(NC(=O)C2CC(c3ccc(F)cc3)=NO2)no1 (stereo unspecified)	-22.9%	3.98µM*[single pt active]	>57	10.8%
c1ccc(C(CN2CCOCC2)c2ccccc2)cc1	3.2%	18.9%	>57	-2.6%
O=C(CN1CCN(Cc2ccc(F)cc2)C1=O)NCc1cccs1	-8.8%	13.0%	>57	10.6%
O=C(Cn1c(NCCCO)nc2ccccc21)c1cccs1	7.3%	3.16µM*[single pt active]	>57	8.3%
COc1ccc(OC)c(NC(=O)C2COc3ccccc3O2)c1 (stereo unspecified)	12.6µM*	8.2%	nt	10.0%
COc1ccc(NC(=O)CN2CC(c3ccccc3)CC2=O)cc1OC (stereo unspecified)	1.4%	3.98µM*[single pt active]	>57	13.5%
COC(=O)c1ccc(-c2nc(-c3ccc(Br)o3)no2)cc1	-10.7%	3.98µM*[single pt active]	>57	13.9%
COc1ccc(-c2cc(-c3cc(F)ccc3O)[nH]n2)cc1OC	10µM*	78.5%	>57	4.1%
CC(=O)NCCn1c(SCC#N)nc2ccccc2c1=O	?	6.1%	>57	0.9%
COc1ccc(CNC(=O)Cn2nc(C(F)(F)F)c3c2CCC3)cc1	-5.3%	6.6%	>57	-2.0%
O=c1oc2ccccc2n1CCc1ccccc1	-4.3%	-11.1%	>57	-1.7%
N#Cc1c(C(F)(F)F)cc(C2CC2)[nH]c1=O	-11.3%	3.98µM*[single pt active]	>57	15.1%
CCOC(=O)c1ccc(OCc2nc(-c3cccs3)no2)cc1	-35.7%	-3.0%	>57	-1.0%
Cc1ccc(S(=O)(=O)C2(C(=O)NCc3ccc4c(c3)OCO4)CC2)cc1	0.7%	3.98µM*[single pt active]	>57	11.2%
CN(C)C(=O)C1CCN(Cc2c[nH]c3ccccc23)CC1	-11.6%[8 µM]	-1.0%[5.75 µM]	>57	-5.2%[5.75 µM]
COc1ccc(CN2C(=O)C3C4C=CC(C4)C3C2=O)cc1 (stereo unspecified)	3.0%	-0.1%	>57	-2.8%
Cc1cc2ccccc2n1CCNC(=O)C(C)C	-6.1%	21.5%	>57	10.0%
Oc1ccc(Nc2nc(N3CCCC3)c3ccccc3n2)cc1	12.6µM*	?	>57	30.2%
CN(C)CCN(C)CCc1ccc(Cl)c(Cl)c1	-20.7%	1.4%	>57	-1.3%
Cc1ccc(-c2nc(NC(=O)CSc3nnc(C)s3)ns2)cc1	-12.4%	3.98µM*[single pt active]	>57	10.9%
Nc1ccccc1O.O.O=C(O)[C@H]1[O][Sb][O][C@H]1C(=O)O	?	-4.6%[5.75 µM]	0.221*	-1.7%[5.75 µM]
O=C(c1ccco1)N1CCC2(CCN(Cc3cc(C(F)(F)F)cc(C(F)(F)F)c3)CC2)CC1	-5.2%	104.2%	>57	0.8%
SMILES	LT uptake inh	AmpC nodet inh	SmPrx2 inh	AmpC det inh
CCOC(=O)N1CCC(NC(=O)c2ccc3snnc3c2)CC1	0.9%	3.98µM*[single pt active]	>57	13.5%
CCCCn1c(NCc2ccccc2O)nc2ccccc21	-13.2%	3.98µM*[single pt active]	>57	14.0%
Nc1nn(S(=O)(=O)c2cccc3nsnc23)cc1-c1ccc(Br)cc1	?	12.6µM*[single pt active]	>57	-6.4%
Cc1nnc(SCC(=O)Nc2nsc(-c3ccccc3)n2)s1	nt	-11.5%	>57	-3.6%
COC(=O)C1=C(C)Nc2ccc(C)cc2S1	-17.1%	3.98µM*[single pt active]	>57	12.5%
COc1ccc(Cl)cc1-c1nc(-c2ccc(Br)o2)no1	-8.1%	3.16µM*[single pt active]	>57	12.9%
O=C(c1ccc(F)cc1)C(CN1CCOCC1)c1ccccc1 (stereo unspecified)	12.6µM*	42.3%	nt	-3.9%
O=C(CN1CC(c2ccccc2)CC1=O)NCc1ccc(F)cc1 (stereo unspecified)	-7.8%	3.98µM*[single pt active]	>57	11.2%
COc1ccc2nc3sc(C(=O)NCc4cccs4)c(N)c3cc2c1	2.4%	12.6µM*	>57	28.1%
CC(C)c1ccc2oc(-c3cc(N)ccc3O)nc2c1	12.6µM*	-7.3%	nt	-2.2%
CC(C)Oc1ccc2c(=O)c3cc(C(=O)O)ccc3oc2c1	?	4.1%	>57	-3.3%
C[C@H](CN(C)C)C(O)(c1ccccc1)c1ccccc1	-6.3%[8 µM]	-2.2%[5.75 µM]	>57	0.5%[5.75 µM]
Cc1ccc(NC(=O)NCCCN2CCOCC2)cc1	-3.9%	-3.5%	>57	-4.9%
CN1CCCC2(CCN(C(=O)c3cccn3C)CC2)C1	13.6%	52.5%	>57	-1.6%
CCOC(=O)c1cccc(NC(=O)CN2C(=O)C3C4C=CC(C4)C3C2=O)c1 (stereo unspecified)	9.5%	3.4%	>57	4.1%
CC1(C)[C@@H]2CC[C@]1(CC(=O)O)[C@H](Cl)C2	-0.5%[8 µM]	0.7%[5.75 µM]	>57	-1.4%[5.75 µM]
COc1ccc(C2CC(c3ccco3)n3ncnc3N2)cc1 (stereo unspecified)	-9.9%	2.51µM*[single pt active]	>57	8.4%
O=C(CN1CC(c2ccccc2)CC1=O)Nc1ccc2c(c1)OCO2 (stereo unspecified)	-3.0%	16.8%	>57	8.9%
O=C(c1cc(C(F)(F)F)cc(C(F)(F)F)c1)N1CCC[C@@]2(CCN(c3ccncc3)C2)C1	?	21.6%	>57	-1.6%
c1ccc(C2=Nn3c(nnc3-c3cc(-c4ccccc4)n[nH]3)SC2)cc1	12.6µM*	38.0%	>57	3.1%
COc1ccc(-c2noc(-c3cc(Cl)ccc3Cl)n2)cc1OC	-14.4%	19.0%	>57	0.5%
O=C(CCN1CCCCC1)c1csc2ccccc12	-9.2%[8 µM]	2.2%[5.75 µM]	>57	-2.1%[5.75 µM]
Cc1ccc(Nc2nc(N3CCOCC3)c3ccccc3n2)cc1	-13.7%	10.2%	>57	-0.2%
c1ccc(CN2COc3c(ccc4c5c(ccc34)CN(Cc3ccccc3)CO5)C2)cc1	-6.9%[8 µM]	7.1%[5.75 µM]	>11.4	-4.2%[5.75 µM]
COc1ccc(-c2cc3ccccc3n2CC(O)CN2CCOCC2)cc1 (stereo unspecified)	-3.3%	144.4%	>57	10.4%
Nc1ncnc2c1ncn2[C@H]1O[C@@H](CO)[C@@H](O)[C@H]1N	-0.4%[8 µM]	-2.3%[5.75 µM]	>57	-7.3%[5.75 µM]
